Molecules are shown by their SMILES.

Inhibition data for 13 compounds are collected here from ChEMBL document CHEMBL3433997, “St. Jude Leishmania screening dataset” (2016).

Common to all, as to assay type: functional
Experiment [1] has as its target Solute carrier family 2, facilitated glucose transporter member 1 (Homo sapiens) (UniProt P11166). As to the kind of experiment: ST_JUDE_LEISH: Cytotoxicity at 2uM final concentration against transgenic Leishmania Mexicana promastigotes LmGLUT1 that are glucose transport deficient and complemented with the human glucose transporter GLUT1. Activity is measured by DNA content using SYBR green in vitro.

Experiment [2] concerns the target Hexose transporter 1 (Plasmodium falciparum) (UniProt O97467). Nature of the experiment: ST_JUDE_LEISH: Cytotoxicity at 2uM final concentration against transgenic Leishmania Mexicana promastigotes LmPfHT that are glucose transport deficient and complemented with the Plasmodium falciparum hexose transporter. Activity is measured by DNA content using SYBR green in vitro.

For experiment [3], the target named is Glucose transporter (Leishmania mexicana) (UniProt O61059). As to the kind of experiment: ST_JUDE_LEISH: Cytotoxicity at 2uM final concentration against transgenic Leishmania Mexicana promastigotes LmGT2 that are glucose transport deficient and complemented with the L. Mexicana glucose transporter 2. Activity is measured by DNA content using SYBR green in vitro.

Chain of Solute carrier family 2, facilitated glucose transporter member 1 (Homo sapiens) (P11166 whole entry): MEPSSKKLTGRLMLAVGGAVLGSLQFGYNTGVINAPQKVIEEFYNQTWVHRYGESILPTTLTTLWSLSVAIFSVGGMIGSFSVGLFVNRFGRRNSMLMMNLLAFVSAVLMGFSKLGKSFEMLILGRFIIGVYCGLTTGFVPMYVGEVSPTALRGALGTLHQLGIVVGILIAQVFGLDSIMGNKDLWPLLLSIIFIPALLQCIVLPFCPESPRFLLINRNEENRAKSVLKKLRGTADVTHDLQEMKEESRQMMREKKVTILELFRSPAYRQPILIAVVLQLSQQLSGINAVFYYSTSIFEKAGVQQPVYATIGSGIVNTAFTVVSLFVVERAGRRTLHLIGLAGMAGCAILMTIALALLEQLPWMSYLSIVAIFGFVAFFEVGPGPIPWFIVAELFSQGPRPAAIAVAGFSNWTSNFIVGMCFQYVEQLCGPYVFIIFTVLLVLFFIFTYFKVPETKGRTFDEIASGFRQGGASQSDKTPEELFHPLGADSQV

As a reminder, the inhibition is the relative decrease from the control value, in per cent. As for `Cc1[nH]cnc1-c1cccc(NC(=O)c2cc3ccccc3s2)c1`, the inhibition in experiment [1] is -1.01%; in experiment [2], -1.53%; in experiment [3], -0.35%.
As to `O=S(=O)(c1ccc(OCc2ccc(Cl)cc2)cc1)c1cc2c(cc1OCc1ccccc1)CCN(CC1CC1)CC2`, the inhibition was 0.01% in experiment [1], -1.17% in experiment [2] and -3.24% in experiment [3].
The matching figures for `CC(C)(C)c1ccccc1SC1=C(O)CC2(CCNCC2)OC1=O`: 0.78%, 0.64% and 1.29%.
The matching figures for `N=C(N)NCCCC(=O)NCC(N)=O`: 5.44%, 8.67% and 2.28%.
As to `CCNC(=O)c1cc(S(=O)(=O)N2CCN(c3ccccn3)CC2)cs1`, the values for the inhibition in experiment [1], in experiment [2] and in experiment [3] were 0.14%, -0.21% and 2.62%, respectively.
For the compound `O=C(Nc1ccc(F)cc1)NC1CCN(c2ccnc3cc(Cl)ccc23)CC1`, the results for the inhibition in experiment [1], in experiment [2] and in experiment [3] were 3.63%, 3.1% and 1.68%, respectively.
Consider `O=S(=O)(Nc1ccc(CCN2CCC(N3CCCCC3)CC2)cc1)c1ccc2ccccc2c1`, for which the inhibition amounted to 4.91% in experiment [1], 11.2% in experiment [2] and 4.79% in experiment [3].
As for `CCCN1CCC(NCc2cn(C)nc2-c2ccc(Oc3ccccc3)cc2)CC1`, the inhibition in experiment [1] came out at 10.8%; in experiment [2], 11%; in experiment [3], 11.5%.
Consider `CC(C)Cn1cc(C2CCN(CCN3CCC(CNC(=O)c4ccc(NC(=O)c5ccc(Cl)cc5)cc4)CC3)CC2)c2ccccc21`, for which the inhibition in experiment [1] came out at 7.85%; in experiment [2] it was 7.36%; in experiment [3], 4.99%.
`COc1cc(Cl)c(C)cc1-n1cc(C(=O)c2cc(Br)ccc2O)cc(C#N)c1=O`: the inhibition was -0.77% in experiment [1], -1.65% in experiment [2] and 0.03% in experiment [3].
The matching figures for `O=C(CC(=O)Nc1cc(Cl)cc(Cl)c1)Nc1cc(Cl)cc(Cl)c1`: -1.77%, -3.47% and 0.68%.
As to `COC(=O)c1cccc(CN(CCC(O)(C(F)(F)F)C(F)(F)F)C(=O)CC2CCCC2)c1`, the inhibition in experiment [1] came to 3.39%; in experiment [2] it was 1.44%; in experiment [3], 1.91%.
For `CCOc1c(CNCCCNc2cc(=O)c3ccccc3[nH]2)cc(I)cc1C(C)(C)C`, the figures for the inhibition in experiment [1], in experiment [2] and in experiment [3] were -0.21%, 1.18% and 0.27%, respectively.
